Screens (PubChem BioAssay)
Wnt bcat act – activates Wnt/beta-catenin signaling in a reporter cell assay. activator, plate reader. activation, % at 9.35 µM. hit rate 1.2% among 300,000. AID 743398; in the data active = activation above about 30%, passing the limit was not always enough;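 note: 0% = neutral control wells and 100% = positive control wells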
PAX8 inh HTS – inhibitors of PAX8 transcriptional activity in RMG-I cells; hit rate 1.2% among 360,000; RMG-I TPO-luciferase reporter, SteadyGlo, 24 h; AID 652154; inhibition, % at 12.6 µM;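 active = mean replicate inhibition at least 60% with every replicate also reaching 60%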;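 note: luciferase light reporting Pax8 driven TPO promoter activity; plate controls were median of neutral control wells for no effect and mitoxantrone controls for full effect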
EWS-Fli inh – inhibitors of EWS/Fli oncoprotein transcriptional activity; A673 NR0B1-luciferase reporter, viability-normalised; inhibition, % at 12.6 µM; hit rate 0.67% among 350,000; AID 651661;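 active = mean inhibition of at least 50% after viability correction, with every replicate also passing that limit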;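 note: firefly luciferase signal divided by Alamar Blue viability fluorescence both relative to DMSO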
MITF TRPM1 inh – inhibitors of MITF-driven TRPM1 promoter in melanoma cells. SK-MEL-5 TRPM1 promoter luciferase, 24 h. inhibition, % at 12.5 µM. hit rate 0.83% among 330,000. AID 488899;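 active = mean inhibition across replicates of 60% or more, whatever share of single replicates reaches that level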
MITF TRPM1 HTS – increases MITF-driven TRPM1 promoter luciferase signal. hit rate 0.75% among 300,000. SK-MEL-5 TRPM1-promoter luciferase, 24 h; % of positive control, neutral wells = 0. activation, % at 12.5 µM;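 active = mean activation of at least 80% with every replicate also reaching 80%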;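 note: 0% = neutral control wells and 100% = parthenolide positive control wells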
esBAF inh – blocks esBAF chromatin remodeling in mouse ES cells; Bmi1-luciferase knock-in reporter, 24 h; 100% = twice the neutral-well signal; reporter increase, % at 12.5 µM; hit rate 2% among 350,000; in the data active = activation above about 40%;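 note: 0% = median of the plate's neutral control wells and 100% = double that signal; a rise in the Bmi1 reporter signal indicates esBAF inhibition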
An asterisk follows results filed as active; nt = no result shown. In the library only some 4% were active in any assay of this set; here they are far more common.

SMILES	Wnt bcat act	PAX8 inh HTS	EWS-Fli inh	MITF TRPM1 inh	MITF TRPM1 HTS	esBAF inh
COc1cccc(/C=N/NC(=O)CN(C)S(=O)(=O)c2ccccc2)c1OC	13	-90	-47	-41	42	56*
C[C@H](CO)N1C[C@H](C)[C@H](CN(C)Cc2ccccn2)Oc2ncc(-c3ccc(F)cc3)cc2C1=O	nt	9	13	nt	nt	10
CCc1noc(C)c1C(=O)OC(C)C(=O)c1c(C)[nH]c2ccccc12 (centres undefined)	47*	-1	-1	16	-13	5
CCC(C)Nc1ccc(NC(C)CC)cc1 (centres undefined)	nt	nt	nt	97*	-96	-88
Cc1sc(NC(=O)c2ccco2)c(CN2CCCCC2)c1C	6	nt	nt	-1	nt	4
COc1ccc(-c2cc3nc4n(c(=O)c3s2)CCCCC4)cc1	37*	-126	-29	-57	nt	7
COc1ccccc1-c1ccc2c(c1)O[C@H](CN(C)Cc1ccc3c(c1)OCO3)[C@H](C)CN([C@H](C)CO)S2(=O)=O	nt	67*	2	nt	nt	-1
Cc1ccccc1S(=O)(=O)N1CC[C@@H]2[C@H]1c1cc(Br)ccc1N(C)[C@H]2CO	nt	-11	-7	nt	nt	1
C[C@H](CO)N1C[C@H](C)[C@H](CN(C)S(=O)(=O)c2ccc(Cl)cc2)Oc2ccc(NC(=O)C3CC3)cc2CC1=O	nt	40	2	nt	nt	1
S=C(Nc1ccc(Cl)cc1)c1nc2ccccc2s1	nt	nt	nt	-37	45	35
CN(C(=O)c1cccc(NC(=O)Cc2ccc(NC(=O)C3CCCN(C(=O)CCc4ccccc4)C3)cc2)c1)C1CCCC1 (centres undefined)	-1	12	5	29	-32	-6
O=C(COC(=O)c1cccc(F)c1)Nc1ccc2c(c1)OCCO2	32*	-65	-3	5	9	27
CCCN1CCC(Oc2cccc(C(=O)NCCc3ccccc3)c2)CC1	14	-84	nt	-40	44	51*
C[C@H](CO)N1C[C@H](C)[C@@H](CN(C)C(=O)Nc2ccc3c(c2)OCO3)Oc2ccc(NC(=O)Cc3cn(C)c4ccccc34)cc2C1=O	nt	1	-3	nt	nt	nt
Cc1ccc(NC(=O)c2cc(-c3ccccc3)nn2-c2ccccc2)cc1	-1	11	-1	-1	3	nt
O=C(Cc1ccccc1)N1CCC(c2ccccc2)C1 (centres undefined)	1	-21	-36	-44	45	46*
CN(C)c1ccc(N=Nc2ccc(S(N)(=O)=O)cc2)cc1	42*	-195	nt	-71	67	4
CN1CCc2c(sc(/N=C/c3c[nH]c4ccccc34)c2C#N)C1	39*	-48	-87	nt	nt	nt
CCOC(=O)c1ccc(NC(=O)c2cc3ccccc3o2)cc1	nt	nt	nt	-112	111*	25
Cc1ccc(-n2c(C)cc(C(=O)CSc3nncs3)c2C)cc1	nt	nt	nt	-28	29	nt
O=C(CSC(=S)N1CCCCC1)c1ccccc1	nt	-41	64*	-17	17	-7
O=C(/C=C/Nc1ccc(Br)cn1)c1cccc(OC(F)F)c1	15	-179	-124	-87	93*	68*
Cc1ccc(OC(=O)COc2ccccc2C)c(-n2nc3ccccc3n2)c1	18	nt	nt	-55	60	27
O=C(C=Cc1ccccn1)c1ccccc1	-26	nt	13	70*	-69	5
O=C(CNc1ccccc1OC(F)F)N1CCc2ccccc21	nt	-188	-162	-116	108*	nt
SMILES	Wnt bcat act	PAX8 inh HTS	EWS-Fli inh	MITF TRPM1 inh	MITF TRPM1 HTS	esBAF inh
CS(=O)(=O)Nc1ccc2c(c1)[C@@H]1C[C@H](CC(=O)NCc3ccccc3)O[C@@H](CO)[C@@H]1O2	nt	-1	-3	nt	nt	-1
Cc1ccc(S(=O)(=O)Nc2ccc3c(c2)C(=O)N([C@@H](C)CO)C[C@@H](C)[C@@H](CN(C)Cc2ccccc2)OCCCC[C@H](C)O3)cc1	nt	25	-2	nt	nt	2
O=C(Cc1c[nH]c2ccccc12)Nc1nccs1	-1	nt	nt	1	-5	13
COCCCNC(=O)CS(=O)(=O)Cc1nc(-c2cccc(OC)c2)oc1C	nt	nt	nt	3	nt	8
CN(C)CC(=O)N1CCCCN2[C@H](CO)[C@H](c3ccc(/C=C/c4ccccc4)cc3)[C@H]2C1	nt	78*	16	nt	nt	-4
Cc1ccc(S(=O)(=O)N[C@H]2CC[C@@H](CCNC(=O)C3CC3)O[C@H]2CO)cc1	nt	nt	-3	nt	nt	-2
CC(C)(C)c1ccc(-c2noc(CCC(=O)NCc3ccco3)n2)cc1	-2	49	35	83*	-82	nt
CCCC#Cc1ccc2c(c1)O[C@H](CN(C)C(=O)NC(C)C)[C@H](C)CN([C@H](C)CO)S2(=O)=O	nt	nt	-2	nt	nt	-3
C[C@@H]1CN([C@@H](C)CO)C(=O)c2cccc(NC(=O)Nc3ccc4c(c3)OCO4)c2O[C@H]1CN(C)Cc1ccc(Oc2ccccc2)cc1	nt	nt	-21	nt	nt	11
Cc1cc(C=C2C(=O)c3ccccc3C2=O)c(C)n1-c1ccccc1	nt	nt	nt	72*	-71	nt
CCCNC(=O)N1CC2(CN(Cc3ccc(F)cc3)C2)c2c([nH]c3cc(OC)ccc23)[C@H]1CO	nt	-11	19	nt	nt	nt
COC(=O)c1cccc(CN2C(=O)C(C)Sc3cc(Cl)ccc32)c1 (centres undefined)	-2	-185	-28	nt	nt	45*
COc1ccc(/C=N\NC(=O)C2CCCC2)cc1Br	6	-59	nt	-62	63	38
CN(C)S(=O)(=O)c1ccc(-c2csc(N/N=C/c3ccc(O)cc3)n2)cc1	-22	30	56*	72*	-71	-76
CS(=O)(=O)N1CCN(c2cnn(-c3ccccc3)c(=O)c2Cl)CC1	2	4	-17	-16	15	7
CCC(C)NC(=O)c1cc2cc3ccc(OC)cc3nc2s1 (centres undefined)	45*	-106	nt	-40	32	-11
COc1ccc(/C=C2\SC(=O)N(CCC(=O)Nc3ccccc3)C2=O)cc1OC	nt	-27	nt	11	-5	nt
Clc1ccccc1/C=C/c1nc(-c2cccnc2)no1	39*	-78	-39	-92	84*	21
CC=Cc1ccc2n(c1=O)C[C@@H]1[C@@H](CO)[C@H](C(=O)NCc3ccncn3)N(C(=O)NC3CCCC3)[C@H]21 (mixture of isomers)	nt	-6	-2	nt	nt	-5
O=C(C[C@H]1CC[C@H](NC(=O)C2CCOCC2)[C@@H](CO)O1)Nc1nccs1	nt	11	15	nt	nt	-4
O=C(O)c1cc(NC(=O)c2ccc([N+](=O)[O-])cc2)cc(NC(=O)c2ccc([N+](=O)[O-])cc2)c1	8	-10	0	6	-2	-11
C[C@@H]1CN([C@H](C)CO)C(=O)Cc2cc(NC(=O)c3ccncc3)ccc2O[C@H]1CN(C)C(=O)Nc1cccc2ccccc12	nt	14	4	nt	nt	-7
Cc1cc(C)nc(Nc2n[nH]c(-c3ccc(C(C)(C)C)cc3)n2)n1	3	-46	-70	-22	20	55*
